BAZ2B inh – blocks human BAZ2B | AlphaScreen BAZ2B-H3K14Ac peptide displacement | hit rate 4.4% among 360,000 | Potency, µM (series often up to 114 µM), inactives show at the highest dose activity change, negative = inhibition, most hits filed as inhibitors; further: on the % scale 0 is the no-effect control and ±100 the full control effect; nearly all actives have a fitted effect of over 60% in size
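Complex of BAZ2B and biotin-H3K14Ac (50 nM apiece) forms over 30 min at RT, then faces library compounds up to 110 uM for another 30 min; AlphaScreen beads added, 20 min dark incubation, luminescence read.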
VDR inhibitor – inhibitors of human vitamin D receptor. P11473. VDR-SRC2-3 peptide fluorescence polarization, 2 h. Potency, µM, inactives show max response, negative = inhibition, usual class: inhibitors. hit rate 0.93% among 400,000. AID 504847; further: on the % scale 0 is the no-effect control and ±100 the full control effect
Target sequence (P11473 whole entry, looked up): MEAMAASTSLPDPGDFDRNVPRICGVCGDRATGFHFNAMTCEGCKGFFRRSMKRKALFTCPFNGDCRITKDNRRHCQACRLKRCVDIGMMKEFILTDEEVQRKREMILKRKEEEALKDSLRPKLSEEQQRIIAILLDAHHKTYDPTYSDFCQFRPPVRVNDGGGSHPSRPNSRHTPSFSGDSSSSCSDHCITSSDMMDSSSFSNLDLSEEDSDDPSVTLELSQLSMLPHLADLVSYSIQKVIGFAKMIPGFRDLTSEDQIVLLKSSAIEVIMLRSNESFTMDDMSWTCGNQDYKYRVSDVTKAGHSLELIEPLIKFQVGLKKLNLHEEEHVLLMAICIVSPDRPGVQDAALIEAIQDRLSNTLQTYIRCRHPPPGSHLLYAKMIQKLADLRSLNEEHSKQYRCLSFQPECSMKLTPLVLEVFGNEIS
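Compounds are added to VDR with labelled SRC2-3 coactivator peptide and held 2 h at room temperature. Inhibition of the VDR–peptide interaction is then read as a change in fluorescence polarization.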
HP1b chromo inh – blocks HP1-beta chromodomain binding to methylated histone tails. P83916. AlphaScreen HP1-beta / biotin-H3K9me3 peptide binding. Potency, µM (highest dose often 114 µM), for inactives: top-dose activity change, negative = inhibition, usual class: inhibitors. hit rate 0.56% among 390,000. AID 540317; further: nearly all actives have a fitted effect of over 70% in size
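AlphaScreen: HP1-beta (50 nM) preformed 30 min with biotin-H3(1-18)K9me3 peptide (50 nM) in PBS pH 7.4, 0.01% Tween-20. Compound added for 30 min at RT, then streptavidin donor/nickel chelate acceptor beads (10 ug/mL) for 30 min.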
PLK1 PBD inh – blocks phosphopeptide binding to human PLK1 polo-box domain. P53350. Plk1 PBD binding of FITC phosphopeptide, fluorescence polarization. Potency, µM, without a hit: max response, negative = inhibition, hits mostly inhibitors. hit rate 2.8% among 360,000. AID 720504; further: series mostly up to about 57 µM; on the % scale 0 is the no-effect control and ±100 the full control effect; nearly all actives have a fitted effect of over 65% in size
JMJD2A Tudor – blocks the human JMJD2A Tudor domain; O75164; AlphaScreen JMJD2A-Tudor / H3K4me3 peptide binding; Potency, µM (doses to about 114 µM), inactives show at the highest dose activity change, negative = inhibition, usual class: inhibitors; hit rate 4.4% among 390,000; further: on the % scale 0 is the no-effect control and ±100 the full control effect; nearly all actives have a fitted effect of over 50% in size
L3MBTL1 block – blocks human L3MBTL1; Q9Y468; AlphaScreen L3MBTL1–H3K9me1 peptide binding; Potency, µM (top dose mostly 57.1 µM), for inactives: at the highest dose activity, negative = inhibition, hits mostly inhibitors; hit rate 0.66% among 230,000; further: on the % scale 0 is the no-effect control and ±100 the full control effect; nearly all actives have a fitted effect of over 60% in size
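Read-out is AlphaScreen signal from streptavidin donor and nickel chelate acceptor beads (10 ug/mL final each) bridging L3MBTL1 (50 nM) and biotinylated K9-monomethylated H3(1-15) peptide (75 nM), after 30 min compound exposure at room temperature.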
* hit, by the source's call; u = inconclusive; x = not tested or not shown; [ ] = another dose, or the depositor's remark. Sampled rows, rich in hits. Any-hit rate of the full collection: about 6.9%. The call rests on the fitted dose curve; in most records, active means well fitted curve in the direction sought with a large enough effect; inconclusive means small, poorly fitted or top-dose-only effect, or another doubt; inactive means no such curve, though single readings can be large; an effect the other way counts as inactive or inconclusive. Potency means the concentration at half of the fitted maximal effect.

SMILES	BAZ2B inh	VDR inhibitor	HP1b chromo inh	PLK1 PBD inh	JMJD2A Tudor	L3MBTL1 block
CCc1ccc(-n2c(SCc3nc(-c4cc(OC)ccc4OC)no3)nnc2-c2ccccc2)cc1	-27.5%	-5.6%	7.6%	x	-35.4%	x
S=c1[nH]nc(-c2ccc(Cl)cc2Cl)n1-c1ccc(Cl)cc1	u	8.7%	16.1%	u	-25.3%	7.5%
NS(=O)(=O)c1ccc(NC(=S)NC(=O)c2ccco2)cc1	-20.2%	-26.9%	5.6%	-19.0%	25.1µM*	7.4%
O=C(NCCCN1CCOCC1)c1sc2cc(Cl)ccc2c1Cl	-10.5%	-3.7%	11.9%	-5.2%	-9.0%	-18.4%
O=C(NCc1ccccc1)C(c1ccncc1)N(C(=O)c1ccccn1)c1ccccc1 (stereo not drawn)	50.1µM*	10.4%	46.8%	-11.8%	25.1µM*	x
COc1ccc(S(=O)(=O)N2CCC(N3CCN(Cc4ccccc4)C(=O)C3=O)CC2)cc1	-0.3%	10.8%	19.6%	x	79.4µM*	x
CCOC(=O)c1sc(NC(=O)C2CCCO2)c(C(=O)OCC)c1C (stereo not drawn)	56.2µM*	x	x	x	x	x
Cc1ccc(C(C)C)c(OCCn2ccnc2C)c1	50.1µM*	9.4%	u	-3.1%	1.26µM*	-2.6%
CCCC(=O)NCC(c1ccc2c(c1)OCO2)N1CCOCC1 (stereo not drawn)	3.9%	19.1%	25.3%[57 µM]	x	-11.6%	x
Cc1nc2ccc(NC(=O)c3cc([N+](=O)[O-])cc([N+](=O)[O-])c3Cl)cc2s1	u	u	u	2.67µM*	56.2µM*	-8.7%
O=C(CCC(=O)N1CC2CCCN2c2ccccc21)NCc1ccccc1F (stereo not drawn)	-32.1%	21.2%	34.6%	x	44.7µM*	x
Clc1ccc(-c2nnc(-c3ccc(Br)cc3)c(N3CCSCC3)n2)cc1	u	17.8%	3.0%	0.4%	-22.0%	-4.1%
COc1ccccc1N1CCN(C(=O)c2cc(-c3ccc(F)cc3)[nH]c2C)CC1	u	9.5%	u	-5.3%	56.2µM*	x
CCCCCCc1ccc(OCC(=O)O)cc1OCC(=O)O	0.9%	-12.7%	47.4%	-11.3%	-18.7%	-8.8%
COc1cccc(C2C(C#N)=C(N)Oc3c2oc(CO)cc3=O)c1OC (stereo not drawn)	-0.9%	0.6%	-6.1%	-5.5%	17.8µM*	11.1%
COc1ccc(S(=O)(=O)Nc2ccc(-c3cn4c(C)csc4n3)cc2)cc1	u	-3.4%	-0.8%[57 µM]	x	-29.2%	x
O=c1cccccc1NCc1ccccc1	11.6%	10.4%	31.0%	-9.1%	4.2%	x
Nc1ccc(S(=O)(=O)Nc2cnc3ccccc3n2)cc1	-3.8%	2.8%	3.2%	-7.3%	-12.9%	1.9%
Cc1csc2nc(-c3cccc(NC(=O)c4cccc(F)c4)c3)cn12	-26.5%	6.3%	19.2%[57 µM]	x	-12.3%	x
Cc1ccccc1-n1c(Cn2c(=O)sc3ccccc32)nnc1SCC(=O)NCC1CCCO1 (stereo not drawn)	11.2%	-7.2%	-9.0%	21.2µM*	u	x
CC(C)Oc1ccc(/C=N/NC(N)=S)cc1	-6.7%	-7.1%	20.8%	-2.9%	-9.9%	-5.1%
COc1cccc(C(=O)N2CCN(C(=O)c3cccs3)CC2)c1OC	42.4%	-7.0%	32.7%	-24.0%	-29.2%	34.3%
CCn1c2ccc(C)cc2c2nnc(NN)nc21	u	-14.7%	20.8%	1.2%	u	-11.9%
O=c1oc2ccc(F)cc2cc1-c1nc(-c2cccs2)no1	-15.0%	-0.1%	23.2%	x	-18.3%	x
CC(=O)Nc1ccc2c(c1)C(=O)N(c1cccc(C)c1)C2=O	-17.7%	3.0%	2.9%	-6.9%	-0.3%	x
CN1CCc2c(sc3c2C(=O)NC(c2cn(Cc4ccccc4)c4ccccc24)N3)C1 (stereo not drawn)	44.7µM*	-3.9%	u	1.8%	39.8µM*	-11.2%
COc1cc(/C=C2/C(=O)ON=C2c2ccccc2)ccc1O	50.1µM*	50.1µM*	-17.1%	u	-28.8%	-6.8%
CCOC(=O)N1CCC(N2Cc3cccc(C(=O)Nc4cc(F)ccc4F)c3C2=O)CC1	10.4%	-13.7%	36.4%	-3.9%	-7.7%	x
Fc1ccc(CNCc2ccccc2Cl)cc1	x	9.0%	u	3.5%	20µM*	12.1%
